Source: PubChem BioAssay (EPA / NIEHS)
The source made the active and inactive calls. The calls were made as follows: active = hit-call score of the fitted dose curve at least 0.9, where 1 is the maximum; inactive = score below 0.9.

Tests used:
Details in all cases: mRNA level, 48 h; actives raise or lower the signal
[1] = read-out: Cytochrome P450 (CYP24A1), CYP24A1 (gene 1591); assay: LTEA_HepaRG_CYP24A1: Life Technologies and Expression Analysis (LTEA) Assay for Cytochrome P450 (CYP24A1) using HepaRG (AID 2283478)
Procedure, shortened: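 mRNA of CYP24A1 quantified by TaqMan qRT-PCR (ACTB/GAPDH/POLR2A normalization) after 48 h chemical exposure of HepaRG cells, top concentration 100 uM, half-log steps, 0.5% DMSO vehicle, duplicates. Curves fitted bidirectionally against DMSO baseline.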

[2] = read-out: Cytochrome P450 (CYP1A2), CYP1A2 (gene 1544); assay: LTEA_HepaRG_CYP1A2: Life Technologies and Expression Analysis (LTEA) Assay for Cytochrome P450 (CYP1A2) using HepaRG (AID 2283479)
Procedure, shortened: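 CYP1A2 transcript measured by TaqMan qRT-PCR against three housekeeping genes after 48-hour chemical exposure of HepaRG cells. Eight-point half-log series topping at 100 uM in 0.5% DMSO, duplicates; gain or loss fitted relative to vehicle.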

[3] = read-out: Cytochrome P450 (CYP2B6), CYP2B6 (gene 1555); assay: LTEA_HepaRG_CYP2B6: Life Technologies and Expression Analysis (LTEA) Assay for Cytochrome P450 (CYP2B6) using HepaRG (AID 2283481)
Procedure, shortened: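 CYP2B6 transcript level quantified by qRT-PCR against three housekeeping genes, fitted bidirectionally relative to DMSO. HepaRG cultures received chemicals for 48 h, 8-point half-log series from 100 uM in 0.5% DMSO, duplicate wells, serum-free induction medium.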

[4] = read-out: CYP2C8 (gene 1558); assay: LTEA_HepaRG_CYP2C8: Life Technologies and Expression Analysis (LTEA) Assay for CYP2C8 using HepaRG (AID 2283483)
Procedure, shortened: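 Differentiated HepaRG cells in serum-free induction medium exposed 48 h in duplicate to 8 half-log concentrations from 100 uM in 0.5% DMSO. CYP2C8 mRNA by qRT-PCR normalized to ACTB, GAPDH, POLR2A; bidirectional fit versus DMSO.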

[5] = read-out: CYP2C9 (gene 1559); assay: LTEA_HepaRG_CYP2C9: Life Technologies and Expression Analysis (LTEA) Assay for CYP2C9 using HepaRG (AID 2283484)
Procedure, shortened: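 Differentiated human HepaRG cells in serum-free induction medium were exposed 48 h to chemicals in 8-point half-log series from 100 uM (0.5% DMSO), in duplicate. CYP2C9 mRNA was measured by qRT-PCR, normalized to ACTB/GAPDH/POLR2A, with bidirectional fitting versus DMSO.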

[6] = read-out: CYP2E1 (gene 1571); assay: LTEA_HepaRG_CYP2E1: Life Technologies and Expression Analysis (LTEA) Assay for CYP2E1 using HepaRG (AID 2283485)
Procedure, shortened: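 Differentiated HepaRG cells were treated in duplicate for 48 h with chemicals in 0.5% DMSO, from 100 uM downward in half-log dilutions. RNA was then analysed by qRT-PCR for CYP2E1 induction or loss.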

[7] = read-out: CYP4A11 (gene 1579); assay: LTEA_HepaRG_CYP4A11: Life Technologies and Expression Analysis (LTEA) Assay for CYP4A11 using HepaRG (AID 2283486)
Procedure, shortened: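 Readout is CYP4A11 transcript level by qRT-PCR, normalized to three housekeeping genes and fitted bidirectionally against 0.5% DMSO. Human HepaRG cells were treated 48 h, in duplicate, with an 8-point half-log series topping at 100 uM.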

[8] = read-out: Pro-epidermal growth factor (Homo sapiens) (UniProt P01133); assay: LTEA_HepaRG_EGF: Life Technologies and Expression Analysis (LTEA) Assay for Epidermal growth factor (EGF) using HepaRG (AID 2283489)
Procedure, shortened: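 EGF transcript measured by Fluidigm TaqMan qRT-PCR with three housekeeping genes for normalization, 48 h after dosing HepaRG cultures in duplicate (top 100 uM, half-log steps, 0.5% DMSO vehicle). Gain or loss relative to DMSO fitted.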

[9] = read-out: Early growth response protein 1 (EGR1) transcription factor, EGR1 (gene 1958); assay: LTEA_HepaRG_EGR1: Life Technologies and Expression Analysis (LTEA) Assay for Early growth response protein 1 (EGR1) transcription factor using HepaRG (AID 2283490)
Procedure, shortened: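 Differentiated HepaRG cells in serum-free induction medium exposed 48 hours, duplicate, to 8 half-log concentrations up to 100 uM in 0.5% DMSO. EGR1 mRNA measured by TaqMan qRT-PCR, normalized to ACTB, GAPDH, POLR2A; bidirectional fit versus DMSO.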

[10] = read-out: Ezrin (EZR), EZR (gene 7430); assay: LTEA_HepaRG_EZR: Life Technologies and Expression Analysis (LTEA) Assay for Ezrin (EZR) using HepaRG (AID 2283491)
Procedure, shortened: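 EZR transcript levels came from Fluidigm qRT-PCR and were normalized to three housekeeping genes after 48 h chemical exposure of HepaRG cells. Dosing used an 8-point half-log series with a 100 uM top concentration in 0.5% DMSO, tested in duplicate; both directions were fitted versus vehicle.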

[11] = read-out: CYP3A5 (gene 1577); assay: LTEA_HepaRG_CYP3A5: Life Technologies and Expression Analysis (LTEA) Assay for CYP3A5 using HepaRG (AID 2283493)
Procedure, shortened: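 mRNA induction or loss of CYP3A5 assessed in HepaRG after 48 h dosing, 100 uM top concentration, duplicate wells; TaqMan qRT-PCR with ACTB, GAPDH, POLR2A normalization; 0.5% DMSO as negative control.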

[12] = read-out: Fatty Acid-Binding Protein 1 (FABP1), FABP1 (gene 2168); assay: LTEA_HepaRG_FABP1: Life Technologies and Expression Analysis (LTEA) Assay for Fatty Acid-Binding Protein 1 (FABP1) using HepaRG (AID 2283494)
Procedure, shortened: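 Differentiated human HepaRG cells exposed 48 h in serum-free induction medium to eight half-log concentrations up to 100 uM (0.5% DMSO), duplicate. FABP1 mRNA by qRT-PCR, normalised to ACTB, GAPDH, POLR2A; bidirectional fitting against DMSO.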

[13] = read-out: Cytochrome P450 4A22 (Homo sapiens) (UniProt Q5TCH4); assay: LTEA_HepaRG_CYP4A22: Life Technologies and Expression Analysis (LTEA) Assay for Cytochrome P450 4A22 (CYP4A22) using HepaRG (AID 2283495)
Procedure, shortened: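 Gene expression measured by qRT-PCR against three housekeeping genes (ACTB, GAPDH, POLR2A), with gain or loss fitted relative to 0.5% DMSO vehicle. HepaRG cultures received 48 h chemical treatment, top concentration 100 uM, half-log steps, duplicate wells.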

[14] = read-out: Cytochrome P450 7A1 (Homo sapiens) (UniProt P22680); assay: LTEA_HepaRG_CYP7A1: Life Technologies and Expression Analysis (LTEA) Assay for Cytochrome P450 7A1 (CYP7A1) using HepaRG (AID 2283496)
Procedure, shortened: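 Gene expression endpoint in human HepaRG liver cells treated for 48 h with test chemicals (up to 100 uM, 0.5% DMSO). Values come from bidirectional concentration-response fitting versus DMSO.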

[15] = read-out: Glutathione S-Transferase (GSTA2), GSTA2 (gene 2939); assay: LTEA_HepaRG_GSTA2: Life Technologies and Expression Analysis (LTEA) Assay for Glutathione S-Transferase (GSTA2) using HepaRG (AID 2283497)
Procedure, shortened: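 Differentiated human HepaRG cells were exposed in duplicate for 48 h in serum-free induction medium, 8 points from 100 uM top in half-log steps, 0.5% DMSO. GSTA2 mRNA was measured by TaqMan qRT-PCR, normalized to ACTB, GAPDH and POLR2A; bidirectional fit versus DMSO.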

[16] = read-out: Cytochrome P450 3A4 (Homo sapiens) (UniProt P08684); assay: LTEA_HepaRG_CYP3A4: Life Technologies and Expression Analysis (LTEA) Assay for CYP3A4 using HepaRG (AID 2283487)
Procedure, shortened: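 Differentiated HepaRG cells, plated 48 h, then dosed 48 h in serum-free induction medium with 0.5% DMSO, 8 half-log concentrations up to 100 uM, duplicate. CYP3A4 mRNA by qRT-PCR, normalized to ACTB/GAPDH/POLR2A; bidirectional fit versus DMSO.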

[17] = read-out: Cytochrome P450 3A7 (Homo sapiens) (UniProt P24462); assay: LTEA_HepaRG_CYP3A7: Life Technologies and Expression Analysis (LTEA) Assay for CYP3A7 using HepaRG (AID 2283492)
Procedure, shortened: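 CYP3A7 transcript measured by qRT-PCR (ACTB, GAPDH, POLR2A normalization) after 48 h chemical exposure of HepaRG cells in duplicate. Eight half-log concentrations, maximum 100 uM, 0.5% DMSO vehicle; bidirectional curve fitting against DMSO baseline.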

Cytochrome P450 3A7 (Homo sapiens), sequence (P24462 whole entry, looked up): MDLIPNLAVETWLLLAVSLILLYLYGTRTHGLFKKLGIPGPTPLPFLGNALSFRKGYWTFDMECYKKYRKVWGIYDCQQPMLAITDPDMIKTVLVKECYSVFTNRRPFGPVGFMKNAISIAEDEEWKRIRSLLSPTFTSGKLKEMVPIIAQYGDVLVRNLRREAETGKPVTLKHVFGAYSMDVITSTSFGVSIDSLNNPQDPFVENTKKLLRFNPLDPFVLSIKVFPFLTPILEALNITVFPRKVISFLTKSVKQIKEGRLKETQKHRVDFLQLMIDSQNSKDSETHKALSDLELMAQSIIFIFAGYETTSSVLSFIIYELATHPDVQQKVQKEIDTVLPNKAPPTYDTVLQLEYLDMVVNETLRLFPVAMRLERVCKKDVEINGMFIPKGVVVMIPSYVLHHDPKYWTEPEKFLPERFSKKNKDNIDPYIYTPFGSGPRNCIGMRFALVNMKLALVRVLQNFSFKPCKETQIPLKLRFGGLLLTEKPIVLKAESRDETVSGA
Cytochrome P450 3A4 (Homo sapiens), sequence (P08684 whole entry, looked up): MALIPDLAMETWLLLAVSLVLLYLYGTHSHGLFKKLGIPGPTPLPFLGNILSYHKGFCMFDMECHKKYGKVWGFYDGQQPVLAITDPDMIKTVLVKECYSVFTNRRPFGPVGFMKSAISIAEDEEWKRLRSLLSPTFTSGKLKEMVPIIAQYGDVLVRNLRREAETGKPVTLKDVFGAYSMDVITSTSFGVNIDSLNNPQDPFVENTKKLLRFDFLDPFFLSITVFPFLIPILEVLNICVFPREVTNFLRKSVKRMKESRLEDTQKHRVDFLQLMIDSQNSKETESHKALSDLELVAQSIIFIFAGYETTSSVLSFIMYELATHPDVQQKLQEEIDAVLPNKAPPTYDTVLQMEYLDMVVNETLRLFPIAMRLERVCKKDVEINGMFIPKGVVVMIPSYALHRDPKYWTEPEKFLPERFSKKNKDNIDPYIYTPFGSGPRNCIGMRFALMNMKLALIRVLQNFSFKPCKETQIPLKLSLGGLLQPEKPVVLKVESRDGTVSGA

c1ccc2[nH]c(-c3cscn3)nc2c1
outcome [1]: inactive | AC50 [2]: 23.6 µM (active) | AC50 [3]: 16.5 µM (active) | outcome [4]: inactive | outcome [5]: inactive | AC50 [6]: 50 µM (active) | outcome [7]: inactive | outcome [8]: inactive | outcome [9]: inactive | outcome [10]: inactive | outcome [11]: inactive | outcome [12]: inactive | outcome [13]: inactive | outcome [14]: inactive | outcome [15]: inactive

CC1(C)C(C=C(Cl)Cl)C1C(=O)OCc1cccc(Oc2ccccc2)c1 (stereo not drawn)
outcome [1]: inactive | AC50 [2]: 11 µM (active) | AC50 [3]: 12 µM (active) | outcome [4]: inactive | outcome [5]: inactive | AC50 [6]: 26.2 µM (active) | outcome [7]: inactive | AC50 [16]: 22.6 µM (active) | outcome [8]: inactive | outcome [9]: inactive | outcome [10]: inactive | AC50 [17]: 18.3 µM (active) | outcome [11]: inactive | outcome [12]: inactive | outcome [13]: inactive | outcome [14]: inactive | outcome [15]: inactive

OB(O)O
outcome [1]: inactive | outcome [2]: inactive | outcome [3]: inactive | outcome [4]: inactive | outcome [5]: inactive | outcome [6]: inactive | outcome [7]: inactive | outcome [16]: inactive | outcome [8]: inactive | outcome [9]: inactive | outcome [10]: inactive | outcome [17]: inactive | outcome [11]: inactive | outcome [12]: inactive | outcome [13]: inactive | outcome [14]: inactive | outcome [15]: inactive

COc1c(Cl)ccc(Cl)c1C(=O)O
outcome [1]: inactive | outcome [2]: inactive | outcome [3]: inactive | outcome [4]: inactive | outcome [5]: inactive | outcome [6]: inactive | outcome [7]: inactive | outcome [16]: inactive | outcome [9]: inactive | outcome [10]: inactive | outcome [17]: inactive | outcome [11]: inactive | outcome [12]: inactive | outcome [15]: inactive

CCCCOCCOCCOCc1cc2c(cc1CCC)OCO2
outcome [1]: inactive | AC50 [2]: 16.5 µM (active) | AC50 [3]: 2.28 µM (active) | AC50 [4]: 4.61 µM (active) | AC50 [5]: 3.39 µM (active) | AC50 [6]: 14 µM (active) | outcome [7]: inactive | outcome [8]: inactive | outcome [9]: inactive | outcome [10]: inactive | outcome [11]: inactive | outcome [12]: inactive | outcome [13]: inactive | outcome [14]: inactive | outcome [15]: inactive
